Source: PubChem
LRH-1 inv ag: LRH-1 (NR5A2) inverse agonists, primary screen, cell-based, luminescence, HEK293T, StAR-luciferase reporter. LRH-1 transfected, 24 h. inhibition, % at 3.6 µM. actives 0.13% (n = 360,000);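 active = inhibition above the mean inhibition of all tested compounds plus 3 SD, cut at about 73% in these data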
Target sequence (O00482 whole entry, looked up): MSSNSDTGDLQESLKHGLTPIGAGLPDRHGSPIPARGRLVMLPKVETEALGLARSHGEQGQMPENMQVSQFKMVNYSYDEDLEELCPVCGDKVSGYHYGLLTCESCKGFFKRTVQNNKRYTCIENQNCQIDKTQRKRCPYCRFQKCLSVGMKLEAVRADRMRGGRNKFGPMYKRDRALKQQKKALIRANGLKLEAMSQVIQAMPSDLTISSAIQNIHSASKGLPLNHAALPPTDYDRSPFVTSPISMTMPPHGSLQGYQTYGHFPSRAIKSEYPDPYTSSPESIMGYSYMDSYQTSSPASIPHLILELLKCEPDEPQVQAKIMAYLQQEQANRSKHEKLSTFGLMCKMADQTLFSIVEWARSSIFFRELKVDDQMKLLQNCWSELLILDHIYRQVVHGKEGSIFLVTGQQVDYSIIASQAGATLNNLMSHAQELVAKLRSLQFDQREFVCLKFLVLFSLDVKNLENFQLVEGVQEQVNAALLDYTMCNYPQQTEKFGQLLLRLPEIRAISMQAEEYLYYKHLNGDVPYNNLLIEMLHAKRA
SRC1 inh: SRC1 coactivator transcriptional activity inhibitors, primary screen, cell-based, luminescence; Nuclear receptor coactivator 1 (Homo sapiens), Q15788; HEK293 GAL4-SRC1 luciferase reporter; inhibition, % at 3.6 µM; actives 0.12% (n = 360,000);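 active = inhibition above the campaign mean plus 3 SD, with each screening campaign given its own cutoff, cut at about 60% in these data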
COUP-TFII inh: NR2F2 transcriptional activity inhibitors, primary screen, cell-based, luciferase reporter, HEK293T, luminescence; AID 686940, 2013; actives 0.7% (n = 370,000); HEK293T NGFI-A luciferase reporter; inhibition, % at 8.6 µM;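 active = inhibition above a per-plate cutoff, mean inhibition of test wells between control levels plus 3 SD, cut at about 38% in these data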;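 note: cells cotransfected with COUP-TFII expression vector driving the NGFI-A reporter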
SRC3 inh: SRC3 coactivator transcriptional activity inhibitors, primary screen, cell-based, luminescence | Nuclear receptor coactivator 3 (Homo sapiens), Q9Y6Q9 | AID 588352, 2011 | inhibition, % at 3.6 µM | HEK293 GAL4-SRC3 luciferase reporter | actives 0.17% (n = 360,000);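 active = inhibition above a per-campaign cutoff, the mean of all compounds plus 3 SD, cut at about 60% in these data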;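 note: higher means less SRC3-driven luciferase light from the GAL4 reporter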
GalR3 antag: GalR3 antagonists in HEK293 cells, primary screen, cell-based, fluorescence readout. HEK293 GalR3-CNG cAMP membrane potential fluorescence; galR3 body fused to GalR1 C-terminus. inhibition, % at 3 µM. actives 0.44% (n = 360,000). AID 651719, 2012;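 active = inhibition above the screen-wide average plus 3 SD, cut at about 13% in these data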;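 note: forskolin and galanin both at EC90 stimulate the cells; cAMP rise reported by CNG channel membrane potential dye signal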
SRC2 inh: inhibition of GAL4-SRC2 driven luciferase reporter, primary screen, SRC2 inhibitor project, cell-based, luminescence | HEK293 GAL4-SRC2 luciferase reporter | AID 651957, 2012 | inhibition, % at 9 µM | actives 0.17% (n = 370,000);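 active = inhibition above the mean inhibition of all tested compounds plus 3 SD, set per campaign, cut at about 52% in these data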
Of the large screens only hits and unclear results are named; the others gave an inactive call. A selection: hits, their analogues and other compounds. The true share with any hit is near 1.1%.

COc1cc(C=O)ccc1OCCCOc1ccccc1C(=O)O	SRC2 inh 60
CC(=O)n1cc(N(C(=O)CCl)c2ccc([N+](=O)[O-])cc2)c2ccccc21	SRC2 inh 56
COc1cc(-c2cc(N)n(S(=O)(=O)c3ccc(F)cc3)n2)cc(OC)c1OC	none
O=C(NCCCc1ccccc1)[C@H](Cc1c[nH]c2ccccc12)NC1(C(=O)NCCc2c[nH]c3ccccc23)CCC1	none (no result: LRH-1 inv ag, SRC1 inh, SRC3 inh, GalR3 antag, SRC2 inh)
COc1cccc(/C=C/C(=O)OCC(=O)N2CCCC2)c1OC	SRC3 inh 86.0
CC(=NNC(=S)N1CC2CCC(CC2)C1)c1cnccn1	SRC1 inh 77, SRC3 inh 78
CC(C)(C)OC(=O)N1CCN(c2ccc(CNC(=O)c3ccc(Cl)cc3)cc2)CC1	COUP-TFII inh 39.3
CCc1cc2c(COC(=O)c3cc(S(=O)(=O)N4CCOCC4)ccc3F)cc(=O)oc2cc1O	GalR3 antag 19
CN(C)c1ncnc2c1nnn2C1OC(CO)C(O)C1O (stereo not drawn)	LRH-1 inv ag 98, SRC1 inh 64, SRC3 inh 69
C=CCCC1CN(Cc2ccc(OC)cc2)S(=O)(=O)c2c(cccc2Sc2ccc(OC)c(OC)c2)O1 (stereo not drawn)	none (no result: LRH-1 inv ag, SRC1 inh, SRC3 inh)
COc1cccc(C(=O)Oc2cc3c4c(c2)C(C)=CC(C)(C)N4C(=O)C3=O)c1	GalR3 antag 24
COc1ccc2c(c1)CO[C@H]([C@H](O)COC(C)=O)[C@H]2/C=C/c1ccccc1	none (no result: LRH-1 inv ag, SRC1 inh, SRC3 inh, GalR3 antag)
Cc1nc2ccc(NC(=O)c3ccc(F)cc3Cl)cc2c(=O)[nH]1	none (no result: LRH-1 inv ag, SRC1 inh, SRC3 inh, GalR3 antag)
c1ccc(CN2CCN(c3ncccn3)CC2)cc1	none
COc1cc2ccccc2ccc1=NO	SRC2 inh 54
S=c1[nH]nc(-c2n[nH]c3c2CCC3)n1N=Cc1cccs1	none (no result: LRH-1 inv ag, SRC1 inh, SRC3 inh, GalR3 antag)
c1ccc(CN2C3=NCCN3c3ccccc32)cc1	none
Nc1ccc(S(=O)(=O)N2CCc3ccccc32)cc1	none
COc1cccc(/C=C2/SC(=S)N(CCCC(=O)Nc3ccc(O)cc3)C2=O)c1	SRC2 inh 53
Cc1cc(C)c(C(=O)/C=C/c2cccc3ccccc23)c(=O)[nH]1	SRC3 inh 78.0, SRC2 inh 66.3
COc1ccc(C(=O)c2ccc(CC(=O)O)s2)cc1	SRC2 inh 52
CN(C)c1nc(-c2ccccn2)nnc1-c1ccccc1	none
O=C(/C=C/c1cccnc1)c1ccc([N+](=O)[O-])cc1	none
CC(=O)NC(c1ccc2ccccc2c1)c1ccc2cccnc2c1O (stereo not drawn)	LRH-1 inv ag 89.9
COc1ccc(Cn2c(NC(=O)c3ccccc3)nc(Cc3ccccc3)c2Cc2ccccc2)c(OC)c1	none (no result: LRH-1 inv ag, SRC1 inh, SRC3 inh, GalR3 antag)
Cc1cc(C(=O)Nc2ccc(CC(=O)O)cc2)c(C)o1	SRC2 inh 55
Cc1nc2ccccn2c1-c1csc(Nc2cccc(O)c2)n1	none
CC(=NNC(=S)N1CCN(C2CCCCCC2)CC1)c1ccccn1	SRC1 inh 73, SRC3 inh 69
CSc1nnc(N2C(=O)C(O)=C(C(=O)c3ccco3)C2c2cccc(Cl)c2)s1 (stereo not drawn)	none
CCCC1CCC2(CC1)CCC2OC(=S)Nc1ccccc1 (stereo not drawn)	none (no result: LRH-1 inv ag, SRC1 inh, SRC3 inh, GalR3 antag, SRC2 inh)
CCc1nccn1CC(=O)c1ccc(O)c(O)c1	none (no result: LRH-1 inv ag, SRC1 inh, SRC3 inh, GalR3 antag, SRC2 inh)
COCCCNC(=O)c1oc(=O)c2ccccc2c1-c1ccc(C)cc1	none (no result: LRH-1 inv ag, SRC1 inh, SRC3 inh, GalR3 antag)
CN(C)CCNC(=O)c1cccc2nc3c(ccc4ccccc43)nc12	SRC1 inh 66
